Assay outcomes as filed in PubChem BioAssay.
Hits are enriched below; roughly 13% of the tested compounds scored in any of these assays.
HADH2 inhib: inhibitors of human HADH2 dehydrogenase; Potency, µM (series often up to 57.1 µM), for inactives: top-dose activity change, negative = inhibition, actives largely listed as inhibitors; 3.4% of 73,000 active; Q99714; recombinant HADH2, NADH fluorescence, beta-hydroxybutyryl-CoA; AID 886; further: potency means the concentration at half of the fitted maximal effect; on the % scale 0 is the no-effect control and ±100 the full control effect; nearly all actives have a fitted effect of over 60% in size
Target sequence (Q99714 whole entry, looked up, one chain of several): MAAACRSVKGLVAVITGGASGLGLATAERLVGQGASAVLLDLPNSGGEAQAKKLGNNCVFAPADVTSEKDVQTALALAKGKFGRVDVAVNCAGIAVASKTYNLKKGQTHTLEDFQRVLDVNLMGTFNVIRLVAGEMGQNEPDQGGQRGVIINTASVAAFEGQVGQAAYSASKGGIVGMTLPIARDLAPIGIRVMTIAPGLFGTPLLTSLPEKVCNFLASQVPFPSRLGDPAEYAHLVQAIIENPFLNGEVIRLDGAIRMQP
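20 nM HADH2 + cpd, 15 min RT; add 1 mM NAD+/90 uM beta-hydroxybutyryl-CoA; kinetic fluorescence 360/450 nm, 4 min. Tris-HCl pH 9.0, 0.01% Tween-20.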
A350 fluor: compound fluoresces in the Alexa 350 spectral region. Compound autofluorescence, 340/450 nm, Alexa 350 dye-equivalents; stronger effect = higher value. max dye-equivalent concentration, M. 11% of 59,000 active. AID 590; in the data active means max dye-equivalent concentration above about 10 nM; inconclusive means mostly about 1.1 nM to 9.6 nM
HSD17B inh: HSD17B dehydrogenase inhibition | 7.6% of 75,000 active | Potency, µM (highest dose often 57.1 µM), inactives show at the highest dose activity change, negative = inhibition, actives largely listed as inhibitors | AID 893 | Q99714 | recombinant HSD17B10, NADH fluorescence kinetic;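 further: the protocol describes HADH2 (HSD17B10) and not the HSD17B4 of the title; potency means the concentration at half of the fitted maximal effect; on the % scale 0 is the no-effect control and ±100 the full control effect; nearly all actives have a fitted effect of over 70% in size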
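His-tagged E. coli-expressed HADH2 at 20 nM in 100 mM Tris-HCl pH 9.0 with 0.01 % Tween-20, preincubated 15 min with compound at room temperature. Reaction with 1 mM NAD+ and 90 uM beta-hydroxybutyryl coenzyme A; NADH fluorescence (360/450 nm) read kinetically over 4 min, last minus first point.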
AID923: qHTS Assay for Allosteric/Competitive Inhibitors of Caspase-1: Spectroscopic Profiling in AFC Spectral Region; 1.1% of 75,000 active; Potency, µM (doses to about 57.5 µM), for inactives: at the highest dose fluorescence increase, most hits filed as activators; compound fluorescence, AFC spectral region (405/520 nm); further: potency means the concentration at half of the fitted maximal effect; 0% is about no effect
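Titrations up to 57 uM read every 20 sec for 3 min (405/520 nm) with 50 nM caspase 1 and 5 uM Ac-WEHD-AFC, pH 7.5 HEPES buffer. Fluorescence-vs-time intercept gave baseline, scaled against on-plate AFC standard.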
4MU fluor: compound fluoresces in the 4-MU spectral region. AID 589. 11% of 59,000 active. compound autofluorescence, 340/450 nm, 4-MU equivalents; stronger effect = higher value. max dye-equivalent concentration, M; in the data active means max dye-equivalent concentration above about 10 nM; inconclusive means mostly about 1.1 nM to 9.6 nM
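Compounds in 100 mM Tris, pH 8.0, incubated 15 min at room temperature, then fluorescence read at 340 nm excitation/450 nm emission. Signal converted to 4-MU dye-equivalent concentration using an on-plate six-point 4-MU standard curve.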
Active calls of the source: *; i = inactive; ? = inconclusive; · = no result shown; [ ] = dose if it differs, or a comment. Unless noted, the call rests on the fitted dose curve; in most records, active means well fitted curve in the direction sought with a large enough effect; inconclusive means small, poorly fitted or top-dose-only effect, or another doubt; inactive means no such curve, though single readings can be large; an effect the other way counts as inactive or inconclusive.

SMILES	HADH2 inhib	A350 fluor	HSD17B inh	AID923	4MU fluor
O=C(c1ccco1)N1CCC(n2nnc3ccccc32)CC1	3%	i	-3%	1%	i
COC(=O)c1ccc(C(NC(=O)c2ccco2)[C@]2(C)C[C@H]2C2CCCCC2)cc1 (stereo partly specified)	17%	·	-7%	-2%	·
O=C(c1ccco1)N1CCN(c2nc3ccccc3n3nnnc23)CC1	-8%	?	20µM*	5%	?
O=C(O)[C@@H]1CCCN[C@H]1C(=O)O	-15%	i	-7%	-1%	i
CC1CCCN(c2nc3ccsc3c(=O)s2)C1 (stereo unspecified)	0%	3e-08M*	?	8%	3.4e-08M*
